Test results: ChEMBL document CHEMBL1157539, “Thousands of chemical starting points for antimalarial lead identification” (Nature, 2010)
Where “and” joins values, the source holds several entries; their conditions need not be identical. Equal values may be shown once.

Key:
Format in all cases: functional
Plasmodium falciparum [1] = assay: GSK_TCMDC: Inhibition of Plasmodium falciparum 3D7 in whole red blood cells, using parasite LDH activity as an index of growth. Test compounds present at 2uM
Plasmodium falciparum [2] = assay: GSK_TCMDC: Inhibition of Plasmodium falciparum Dd2 in whole red blood cells, using parasite LDH activity as an index of growth. Test compounds present at 2uM
HepG2 = assay: GSK_TCMDC: Percent inhibition of human HepG2 cell line. Test compounds present at 10uM.

Row | SMILES | Inhibition (Plasmodium falciparum [1]) | Inhibition (Plasmodium falciparum [2]) | Inhibition (HepG2)
1 | CCCCCSc1cc(O)c(C(CNC)C(C)C)cc1OC.O=C(O)/C=C\C(=O)O (stereo not drawn) | 100% | 99% | 5%
2 | CN1CC=C(c2c[nH]c3ccc(Br)cc23)CC1 | 88% | 80% | 0%
3 | O=C(/C=C/c1ccc(Cl)c(Cl)c1)N1CCC(CN2CCC(c3c[nH]c4ccccc34)C(O)C2)CC1 (stereo not drawn) | 99% | 14% | 37%
4 | CC(C)n1ncc2c(C(=O)Nc3ccc(C#N)c(Cl)c3)cc(C3CC3)nc21 | 93% | 15% | 20%
5 | Cc1ccc(C)c(C=CC(=O)NC2CCC(CN3CCC(c4c[nH]c5ccccc45)CC3)CC2)c1 (stereo not drawn) | 100% | 55% and 80% | 46% and 38%
6 | C/C=C1/CN2CC[C@H]1C[C@H]2[C@H](O)c1ccnc2ccc(O)cc12 | 99% | 11% | 0%
7 | Cc1ccc(/C=C/C(=O)NC2CCC(CN3CCC(c4c[nH]c5ccccc45)CC3)CC2)cc1C (stereo not drawn) | 100% | 71% and 91% | 23% and 38%
8 | Cc1[nH]c2ccc(O)cc2c1C1CCN(CC2CCC(NC(=O)/C=C/c3ccc(Cl)c(Cl)c3)CC2)CC1 (stereo not drawn) | 100% | 95% | 19%
9 | CC(=O)N(Cc1ccccc1-c1cccc(CNCCc2ccccc2)c1)C1CCN(Cc2ccccc2)CC1.O=C(O)C(F)(F)F | 89% | 30% | 19%
10 | COc1ccc(C(=O)C2CC2CN2CC=C(c3c[nH]c4ccc(OC)nc34)CC2)cc1 (stereo not drawn) | 98% | 91% | 8%
11 | COCCNCc1cccc(-c2ccc(CN(C(=O)NC3CCCCC3)C3CCN(Cc4ccccc4)CC3)cc2)c1.O=C(O)C(F)(F)F | 100% | 31% | 32%
12 | CNCCN(C)C(=O)Oc1c(Br)c(C)nc(C)c1-c1ccc(Oc2ccc(OC(F)(F)F)cc2)cc1.Cl | 98% | 98% | 19%
13 | CC[C@H]1CN2CC[C@@H]1C[C@H]2[C@H](O)c1cc(N2CCOCC2)nc2ccc(OC)cc12 | 99% | 99% | 10%
14 | Cc1ccc(/C=C/C(=O)NC2CCC(CN3CCC(c4c[nH]c5ccccc45)CC3)CC2)cc1 (stereo not drawn) | 100% | 66% and 69% | 32% and 41%
15 | O=C(COc1ccc(Cl)cc1)N1CCC(CN2CCC(c3c[nH]c4ccccc34)CC2)CC1 | 89% | 13% | 48%
16 | COc1cccc(C(=O)C2CC2CN2CC=C(c3c[nH]c4cccc(Br)c34)CC2)c1 (stereo not drawn) | 96% | 85% | 22%
17 | COc1cc(/C=C/C(=O)NC2CCC(CN3CCC(c4c[nH]c5ccccc45)CC3)CC2)ccc1O (stereo not drawn) | 98% and 99% | 45% and 44% | 11% and 19%
18 | O=C(Nc1ccc(Cl)c(Cl)c1)N1CCC(CN2CCC(c3c[nH]c4ccccc34)CC2)CC1 | 100% | 69% | 46%
19 | COc1ccc(C=CC(=O)NC2CCC(CN3CCC(c4c[nH]c5ccccc45)CC3)CC2)cc1OC (stereo not drawn) | 100% | 85% and 72% | 14% and 15%
20 | O=C(C=Cc1ccc(Br)cc1)NC1CCC(CN2CCC(c3c[nH]c4ccccc34)CC2)CC1 (stereo not drawn) | 100% | 98% | 71%
21 | CC(Cc1ccc(NC(=O)[C@H](C)NCCc2cccc(Cl)c2)cc1)NCCc1cccc(Cl)c1.Cl (stereo partly drawn) | 100% | 54% | 99%
22 | Oc1cc2c(cc1CN1CCN(Cc3ccccc3)CC1)CCC2 | 98% | 92% | 1%
23 | CCc1ccc(CC(C)NCC(O)c2ccccc2)cc1.O (stereo not drawn) | 89% | 77% | 0%
24 | CNC(=O)c1ccc2[nH]cc(C3CCN(CC4CCN(C(=O)/C=C/c5ccc(Cl)c(Cl)c5)CC4)CC3)c2c1 | 100% | 88% | 3%
25 | O=C(/C=C/c1cccc(F)c1)NC1CCC(CN2CCC(c3c[nH]c4ccccc34)CC2)CC1 (stereo not drawn) | 99% and 98% | 28% and 31% | 39% and 35%
26 | CC(=O)C1(c2ccccc2)CCN(CCC2(c3ccc(Cl)c(Cl)c3)CN(C(=O)Nc3cc(F)cc(F)c3)CCO2)CC1 (stereo not drawn) | 86% | 20% | 2%
